We go through two compounds from PubChem BioAssay (EPA / NIEHS).

Where “and” joins values, the source holds several entries; their conditions need not be identical. Equal values may be shown once. Records with an inconclusive call do not appear. More than one record can exist for a structure, and the calls need not agree. Calls of active or inactive are those of the source. The calls were made as follows, unless noted: active = hit-call score of the fitted dose curve at least 0.9, where 1 is the maximum; inactive = score below 0.9.

Read-out in assay [1]: Pyruvate Dehydrogenase Kinase 4 (PDK4), PDK4 (gene 5166)
Kind of assay: LTEA_HepaRG_PDK4: Life Technologies and Expression Analysis (LTEA) Assay for Pyruvate Dehydrogenase Kinase 4 (PDK4) using HepaRG (AID 2283525). As to conditions: mRNA level, 48 h; actives raise or lower the signal. A digest of the protocol:
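HepaRG (human liver line), 48 h chemical exposure, 8-pt half-log CRC top 100 uM, 0.5% DMSO vehicle, duplicates. Readout: TaqMan qRT-PCR of PDK4 mRNA, housekeeping-normalized; gain/loss fit relative to DMSO baseline.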

Read-out in assay [2]: NAD(P)H dehydrogenase [quinone] 1 (NQO1), NQO1 (gene 1728)
Kind of assay: LTEA_HepaRG_NQO1: Life Technologies and Expression Analysis (LTEA) Assay for NAD(P)H dehydrogenase [quinone] 1 (NQO1) using HepaRG (AID 2283526). As to conditions: mRNA level, 48 h; actives raise or lower the signal. Put shortly:
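In this assay, gene expression is read by qRT-PCR after 48 h exposure of HepaRG cells to eight concentrations (max 100 uM, half-log) in 0.5% DMSO. Each chemical runs in duplicate, and activity is scored relative to vehicle.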

Read-out in assay [3]: Nuclear factor erythroid 2-related factor 2 (Homo sapiens) (UniProt Q16236)
The assay can be described thus: LTEA_HepaRG_NFE2L2: Life Technologies and Expression Analysis (LTEA) Assay for Nuclear factor erythroid 2-related factor 2 (NFE2L2) Transcription Factor using HepaRG (AID 2283527).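 As to outcome: TaqMan qRT-PCR transcript level normalised to ACTB GAPDH and POLR2A housekeeping genes.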 The conditions noted are these: mRNA level, 48 h; actives raise or lower the signal. A digest of the protocol:
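HepaRG, 48 h dosing, 8-pt half-log series from 100 uM in 0.5% DMSO, duplicates. Read-out: NFE2L2 mRNA by qRT-PCR (ACTB/GAPDH/POLR2A normalization). Bidirectional curve fit vs DMSO baseline.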

Read-out in assay [4]: succinate dehydrogenase complex iron sulfur subunit B (SDHB), SDHB (gene 6390)
Kind of assay: LTEA_HepaRG_SDHB: Life Technologies and Expression Analysis (LTEA) Assay for succinate dehydrogenase complex iron sulfur subunit B (SDHB) using HepaRG (AID 2283528). As to conditions: mRNA level, 48 h; actives raise or lower the signal. A digest of the protocol:
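HepaRG cells (~100,000/well, plated 48 h) exposed in duplicate for 48 h in serum-free induction medium to 8-point half-log series from 100 uM in 0.5% DMSO; mRNA by qRT-PCR normalised to ACTB, GAPDH, POLR2A; bidirectional fit versus DMSO.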

Read-out in assay [5]: Signal transducer and activator of transcription 3 (Homo sapiens) (UniProt P40763)
The assay can be described thus: LTEA_HepaRG_STAT3: Life Technologies and Expression Analysis (LTEA) Assay for Signal transducer and activator of transcription (STAT3) using HepaRG (AID 2283529). The conditions noted are these: mRNA level, 48 h; actives raise or lower the signal. Put shortly: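 HepaRG, 48 h exposure, 8-pt half-log series (top 100 uM), 0.5% DMSO vehicle, duplicates. Readout: STAT3 transcript by Fluidigm qRT-PCR, housekeeping-normalized; bidirectional fit vs DMSO baseline.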

Read-out in assay [6]: solute carrier (SLCO1B1), SLCO1B1 (gene 10599)
The assay can be described thus: LTEA_HepaRG_SLCO1B1: Life Technologies and Expression Analysis (LTEA) Assay for solute carrier (SLCO1B1) using HepaRG (AID 2283530). The conditions noted are these: mRNA level, 48 h; actives raise or lower the signal. A digest of the protocol: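 HepaRG, serum-free induction medium, 48 h dosing, 8-pt half-log from 100 uM, 0.5% DMSO vehicle, duplicates. Readout: SLCO1B1 mRNA, qRT-PCR, ACTB/GAPDH/POLR2A normalization; up or down fit vs DMSO.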

Read-out in assay [7]: sulfotransferase 2A1 (SULT2A1), SULT2A1 (gene 6822)
The assay can be described thus: LTEA_HepaRG_SULT2A1: Life Technologies and Expression Analysis (LTEA) Assay for sulfotransferase 2A1 (SULT2A1) using HepaRG (AID 2283531). As to conditions: mRNA level, 48 h; actives raise or lower the signal. A digest of the protocol: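 Transcript levels of SULT2A1, quantified by qRT-PCR and normalized to three housekeeping genes, serve as the readout. Human HepaRG cultures receive test chemicals for 48 h at up to 100 uM in half-log steps, with 0.5% DMSO vehicle.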

Read-out in assay [8]: Transforming Growth Factor (TGFA), TGFA (gene 7039)
The assay can be described thus: LTEA_HepaRG_TGFA: Life Technologies and Expression Analysis (LTEA) Assay for Transforming Growth Factor (TGFA) using HepaRG (AID 2283532). As to conditions: mRNA level, 48 h; actives raise or lower the signal. Put shortly:
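qRT-PCR read-out of TGFA transcript, normalized to three housekeeping genes, fitted bidirectionally against 0.5% DMSO baseline. Human HepaRG cultures received chemicals for 48 h at eight half-log concentrations, top 100 uM.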

Read-out in assay [9]: Transforming Growth Factor (TGFB1), TGFB1 (gene 7040)
Kind of assay: LTEA_HepaRG_TGFB1: Life Technologies and Expression Analysis (LTEA) Assay for Transforming Growth Factor (TGFB1) Transporter using HepaRG (AID 2283533). As to conditions: mRNA level, 48 h; actives raise or lower the signal. A digest of the protocol:
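HepaRG, 48 h post-plating, switched to serum-free induction medium; chemicals 100 uM top, half-log, 8 pts, 0.5% DMSO, dup; 48 h exposure; RNA → Fluidigm TaqMan qRT-PCR; norm ACTB/GAPDH/POLR2A; bidirectional fit vs DMSO.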

Read-out in assay [10]: TIMP1, TIMP1 (gene 7076)
The assay can be described thus: LTEA_HepaRG_TIMP1: Life Technologies and Expression Analysis (LTEA) Assay for TIMP1 using HepaRG (AID 2283534). The conditions noted are these: mRNA level, 48 h; actives raise or lower the signal. Put shortly:
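Readout is TIMP1 mRNA level measured by qRT-PCR and normalized to three housekeeping genes. Human HepaRG cells were treated for 48 h in duplicate at eight concentrations up to 100 uM (0.5% DMSO); gain or loss fitted against DMSO.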

Read-out in assay [11]: Tumor necrosis factor receptor 1 (TNFRSF1A), TNFRSF1A (gene 7132)
Kind of assay: LTEA_HepaRG_TNFRSF1A: Life Technologies and Expression Analysis (LTEA) Assay for Tumor necrosis factor receptor 1 (TNFRSF1A) using HepaRG (AID 2283535). As to conditions: mRNA level, 48 h; actives raise or lower the signal. Put shortly: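 Read-out is TNFRSF1A transcript level by TaqMan qRT-PCR, normalized to three housekeeping genes, scored as gain or loss of signal versus 0.5% DMSO. Human HepaRG cells received test chemicals for 48 h at up to 100 uM (half-log series).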

Read-out in assay [12]: Thyroid Hormone Responsive (THRSP), THRSP (gene 7069)
Kind of assay: LTEA_HepaRG_THRSP: Life Technologies and Expression Analysis (LTEA) Assay for Thyroid Hormone Responsive (THRSP) using HepaRG (AID 2283536). The conditions noted are these: mRNA level, 48 h; actives raise or lower the signal. Put shortly:
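qRT-PCR read-out (Fluidigm TaqMan), housekeeping-normalized (ACTB/GAPDH/POLR2A). HepaRG, 48 h chemical exposure, 8-pt half-log series from 100 uM in 0.5% DMSO, duplicates. Bidirectional curve fit vs 0.5% DMSO baseline.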

Read-out in assay [13]: Cellular tumor antigen p53 (Homo sapiens) (UniProt P04637)
The assay can be described thus: LTEA_HepaRG_TP53: Life Technologies and Expression Analysis (LTEA) Assay for Tumor Protein P53 (TP53) using HepaRG (AID 2283537). The conditions noted are these: mRNA level, 48 h; actives raise or lower the signal. A digest of the protocol: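 Differentiated HepaRG cells in serum-free induction medium exposed 48 h in duplicate to 8 half-log concentrations, top 100 uM, 0.5% DMSO. TP53 mRNA by TaqMan qRT-PCR (Fluidigm), normalized to ACTB, GAPDH, POLR2A; fitted bidirectionally versus DMSO.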

Read-out in assay [14]: UDP glucuronosyltransferase (UGT1A1), UGT1A1 (gene 54658)
The assay can be described thus: LTEA_HepaRG_UGT1A1: Life Technologies and Expression Analysis (LTEA) Assay for UDP glucuronosyltransferase (UGT1A1) using HepaRG (AID 2283538). As to conditions: mRNA level, 48 h; actives raise or lower the signal. Put shortly:
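mRNA induction or loss of UGT1A1, by TaqMan qRT-PCR, in duplicate HepaRG wells after 48 h exposure to half-log dilutions topping at 100 uM; DMSO (0.5%) served as baseline.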

Read-out in assay [15]: UDP glucuronosyltransferase (UGT1A6), UGT1A6 (gene 54578)
Kind of assay: LTEA_HepaRG_UGT1A6: Life Technologies and Expression Analysis (LTEA) Assay for UDP glucuronosyltransferase (UGT1A6) using HepaRG (AID 2283539). The conditions noted are these: mRNA level, 48 h; actives raise or lower the signal. Put shortly: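 HepaRG, 48 h post-plating switch to serum-free induction medium; chemical 48 h, 100 uM top, half-log x8, duplicate, 0.5% DMSO. Phenobarbital 1mM induction control. UGT1A6 mRNA by TaqMan qRT-PCR; gain/loss fit vs DMSO.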

Read-out in assay [16]: X-box binding protein 1 (XBP1), XBP1 (gene 7494)
Kind of assay: LTEA_HepaRG_XBP1: Life Technologies and Expression Analysis (LTEA) Assay for X-box binding protein 1 (XBP1) using HepaRG (AID 2283540). As to conditions: mRNA level, 48 h; actives raise or lower the signal. Put shortly: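 Transcript levels of XBP1, measured by qRT-PCR and normalised to three housekeeping genes, were fitted bidirectionally relative to 0.5% DMSO controls. Human HepaRG cells received eight-point half-log dilutions from 100 uM for 48 h.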

Assay [17] is described as follows: LTEA_HepaRG_LDH_cytotoxicity: Cytotoxicity Assessment in the Life Technologies and Expression Analysis (LTEA) Assay (AID 2283563; active = hit-call score of the fitted dose curve at least 0.9, where 1 is the maximum;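 as to AC50: LDH activity released into spent culture medium as a marker of cell death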). A digest of the protocol:
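Cells were thawed and plated for 48 h. Medium was then replaced with serum-free induction medium. Chemicals (8 half-log points, maximum 100 uM, 0.5% DMSO) were added in duplicate for 48 h, after which spent medium was assayed for LDH.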

The nature of assay [18]: ATG_XTT_Cytotoxicity: Cytotoxicity Assessment in the Attagene TRANS-FACTORIAL HepG2 Assay (AID 2283584; active = hit-call score of the fitted dose curve at least 0.9, where 1 is the maximum;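 as to AC50: cells exposed to compound for 24 h before reading; active means loss of viability signal versus DMSO baseline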). A digest of the protocol: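 Cells: human HepG2, transiently transfected with MRTU reporter constructs. Exposure 24 h. Readout: XTT, cell number. Baseline/neg ctrl DMSO; loss-of-signal scored.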
The nature of assay [19]: TOX21_p53_BLA_p2_viability: Viability Assessment in the Tox21 HCT-116 p53 Agonism Beta-lactamase Assay, Phase 2 (AID 2283591; active = hit-call score of the fitted dose curve at least 0.9, where 1 is the maximum;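 also: compound exposure lasted 16 h at 37 °C; actives lower the ATP signal meaning cytotoxicity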). A digest of the protocol:
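HCT116 p53-bla cells, 4000/well, dosed after 5 h plating (217-fold dilution of DMSO stocks) and incubated 16 h at 37C. Viability taken as cellular ATP by CellTiter-Glo luminescence after 30 min RT; signal loss marks cytotoxicity.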

Assay [20] has as its target Cellular tumor antigen p53 (Homo sapiens) (UniProt P04637). Kind of assay: TOX21_p53_BLA_p2_ratio: Tox21 HCT-116 p53 Agonism Beta-lactamase Assay, Ratio, Phase 2 (AID 2283592; active = hit-call score of the fitted dose curve at least 0.9, where 1 is the maximum). Put shortly: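 Plated HCT116 p53-bla cells (4000/well) received compound after 5 h, then 16 h at 37C/5% CO2. CCF4-AM added, 2 h RT. Ratio of 460 to 530 nm emission taken as the p53 reporter signal.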

Chain of Cellular tumor antigen p53 (Homo sapiens) (P04637 whole entry, looked up): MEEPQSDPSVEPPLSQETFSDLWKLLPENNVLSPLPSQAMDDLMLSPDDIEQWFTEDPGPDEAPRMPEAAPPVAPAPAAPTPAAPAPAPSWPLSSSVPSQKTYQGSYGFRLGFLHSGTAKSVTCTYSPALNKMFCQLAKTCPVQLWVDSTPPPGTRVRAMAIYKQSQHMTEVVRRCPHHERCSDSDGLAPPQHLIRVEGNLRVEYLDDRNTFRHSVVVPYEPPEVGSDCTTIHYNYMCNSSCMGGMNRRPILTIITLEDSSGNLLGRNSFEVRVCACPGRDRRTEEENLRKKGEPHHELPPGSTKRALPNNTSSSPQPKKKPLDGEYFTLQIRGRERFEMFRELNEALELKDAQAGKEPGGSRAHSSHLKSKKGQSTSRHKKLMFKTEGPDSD
Chain of Signal transducer and activator of transcription 3 (Homo sapiens) (P40763 whole entry, looked up): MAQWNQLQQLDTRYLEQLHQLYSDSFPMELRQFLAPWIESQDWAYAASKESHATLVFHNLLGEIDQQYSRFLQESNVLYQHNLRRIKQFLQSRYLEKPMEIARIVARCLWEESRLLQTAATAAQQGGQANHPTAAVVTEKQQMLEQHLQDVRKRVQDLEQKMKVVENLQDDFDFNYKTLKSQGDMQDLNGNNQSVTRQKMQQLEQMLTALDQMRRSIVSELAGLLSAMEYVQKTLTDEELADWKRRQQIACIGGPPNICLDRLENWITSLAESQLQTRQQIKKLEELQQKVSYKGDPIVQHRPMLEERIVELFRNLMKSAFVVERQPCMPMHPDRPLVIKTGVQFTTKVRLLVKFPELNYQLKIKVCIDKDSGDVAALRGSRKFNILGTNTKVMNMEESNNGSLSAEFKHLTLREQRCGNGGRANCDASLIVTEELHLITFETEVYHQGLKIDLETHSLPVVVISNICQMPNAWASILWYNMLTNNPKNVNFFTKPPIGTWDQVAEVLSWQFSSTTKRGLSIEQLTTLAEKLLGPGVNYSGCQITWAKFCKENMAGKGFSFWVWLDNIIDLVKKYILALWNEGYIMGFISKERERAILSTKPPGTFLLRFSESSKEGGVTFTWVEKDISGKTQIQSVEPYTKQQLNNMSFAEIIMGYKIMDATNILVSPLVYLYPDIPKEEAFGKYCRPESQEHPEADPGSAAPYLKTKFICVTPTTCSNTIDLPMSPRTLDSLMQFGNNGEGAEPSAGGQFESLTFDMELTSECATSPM
Chain of Nuclear factor erythroid 2-related factor 2 (Homo sapiens) (Q16236 whole entry, looked up): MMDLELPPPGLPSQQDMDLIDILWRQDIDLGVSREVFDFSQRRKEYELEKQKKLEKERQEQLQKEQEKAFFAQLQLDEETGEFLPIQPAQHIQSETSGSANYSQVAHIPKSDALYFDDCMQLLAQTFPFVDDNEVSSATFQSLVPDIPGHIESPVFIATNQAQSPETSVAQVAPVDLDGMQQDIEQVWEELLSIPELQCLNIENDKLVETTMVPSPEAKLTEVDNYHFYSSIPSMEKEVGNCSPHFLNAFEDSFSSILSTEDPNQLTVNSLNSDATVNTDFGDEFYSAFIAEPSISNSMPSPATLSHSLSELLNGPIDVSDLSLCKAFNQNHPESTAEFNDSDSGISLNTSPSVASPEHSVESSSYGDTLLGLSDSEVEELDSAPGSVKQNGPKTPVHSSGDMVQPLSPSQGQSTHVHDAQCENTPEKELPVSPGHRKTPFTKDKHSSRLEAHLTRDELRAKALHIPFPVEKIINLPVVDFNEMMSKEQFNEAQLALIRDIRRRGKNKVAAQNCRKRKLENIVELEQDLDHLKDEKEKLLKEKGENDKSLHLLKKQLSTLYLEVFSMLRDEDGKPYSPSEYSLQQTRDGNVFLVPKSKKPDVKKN

In general, AC50 refers to the concentration giving half of the maximal activity seen. Turning to `CC[C@H](c1ccc(O)cc1)[C@@H](CC)c1ccc(O)cc1`, the AC50 is 80.4 µM (active) in assay [1]; 81.8 µM (active) in assay [2]; 78.8 µM (active) in assay [3]; 79.4 µM (active) in [4]; 93.8 µM (active) in [5]; 92.8 µM (active) in [6]. The AC50 in assay [7] is 79.7 µM (active); in assay [9], 79.5 µM (active); in assay [11] it was 93.4 µM (active); in assay [13], 80.1 µM (active); in assay [14], 83.3 µM (active); in assay [16] it was 85.6 µM (active). The AC50 was 76.1 µM (active) in assay [17]; 144 µM (active) and 133 µM (active) and 164 µM (active) in [18]; 61.7 µM (active) in assay [19]; 66.6 µM (active) in [20]. Further, the outcome in assay [8], in assay [10], in assay [12], in [15], in assay [18] and in [19] was inactive. The result in assay [20] was inactive.

`Nc1cccc2c(N)cccc12`: the result in assay [1], in assay [2], in [3], in assay [4], in assay [5] and in assay [7] was inactive. In addition, the outcome in [8], in assay [9], in assay [10], in assay [11], in [13] and in assay [14] was inactive. The compound was called inactive in assay [15], in assay [16], in assay [17], in assay [18], in assay [19] and in [20]. The AC50 in assay [6] is 9.92 µM (active); in [12] it was 10.9 µM (active).
